Several values for one entry are separate records, joined by “and”; a condition that tells them apart may be missing. Equal values may be shown once. Records with an inconclusive call do not appear. A call without a number means that no potency is given here. Activity calls are given as the source filed them. The call rests on the fitted dose curve; in most records, active means well fitted cell-killing curve with a large enough effect; inconclusive means small, poorly fitted or top-dose-only effect; inactive means flat fitted curve, though single readings scatter.
Assay: Cell Viability - LYMP2-023 (AID 975);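 further: cells exposed to compound for 24 hours at 37 °C; nearly all actives have a fitted effect of over 55% in size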
Conditions: LYMP2-023 lymphoblastoid cell viability; series mostly up to 92.2 µM
Method in brief: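 2500 cells/well, 5 hr 37 C; cpd 24 hr 37 C; CellTiter-Glo, 30 min RT; luminescence. qHTS conc-response, Hill fit -> AC50. Pos ctrl tetraoctylammonium bromide.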
For `S=C=S`, the Potency was “inactive”.
With `CCCCCCCCOC(=O)c1ccccc1C(=O)OCCCCCCCC` the Potency was “inactive”.
In the case of `C=CCN=C=S`, the Potency is reported as “inactive”.
In the case of `NNC(N)=O`, the Potency is reported as “inactive”.
For `O=C(O)C(Cl)(Cl)Cl`, the Potency was “inactive”.
With `[O]=[Cd]` the Potency was “inactive”.
In the case of `O=C1CCO1`, the Potency is reported as “inactive”.
In the case of `COc1ccc2c(c1OC)C(=O)OC2C1c2cc3c(cc2CCN1C)OCO3` (stereo not given), the Potency is reported as “inactive”.
With `Clc1ccccc1Cl` the Potency was “inactive”.
With `[Cl-].[Cl-].[Hg+2]` the Potency was 10 µM (active).
For `C[C@H]1CC[C@@H]2[C@@H](C)[C@H]3[C@H](C[C@H]4[C@@H]5CC=C6CC(O[C@@H]7O[C@H](CO)[C@H](O)[C@H](O[C@@H]8O[C@H](CO)[C@@H](O)[C@H](O)[C@H]8O)[C@H]7O[C@H]7O[C@@H](C)[C@H](O)[C@@H](O)[C@H]7O)CC[C@]6(C)[C@H]5CC[C@]34C)N2C1` (stereo not given in full), the Potency was 39.8 µM (active).
In the case of `COC1=CC(=O)O[C@@H](/C=C/c2ccccc2)C1`, the Potency is reported as “inactive”.
In the case of `CC(C)Nc1ccc(Nc2ccccc2)cc1`, the Potency is reported as 39.8 µM (active).
In the case of `C[C@]12CCC(=O)C[C@@H]1CC[C@@H]1[C@@H]2CC[C@]2(C)[C@@H](O)CC[C@@H]12`, the Potency is reported as “inactive”.
With `ClC(Cl)(Cl)Cl` the Potency was “inactive”.
With `O=Cc1ccco1` the Potency was “inactive”.
In the case of `ClCC1CO1` (stereo not given), the Potency is reported as “inactive”.
In the case of `ClC=C(Cl)Cl`, the Potency is reported as “inactive”.
For `CC(C)CCON=O`, the Potency was “inactive”.
In the case of `Oc1cc(Cl)c(Cl)cc1Cl`, the Potency is reported as “inactive”.
In the case of `CCCCCl`, the Potency is reported as “inactive”.
With `C[C@H]1CCC[C@H](O)CCCCCc2cc(O)cc(O)c2C(=O)O1` the Potency was “inactive”.
In the case of `CC(C)(C)c1cc(O)ccc1O`, the Potency is reported as “inactive”.
In the case of `O=C1C2CC=CCC2C(=O)N1SC(Cl)(Cl)Cl` (stereo not given), the Potency is reported as 3.98 µM (active) and 7.94 µM (active).
With `O=C/C=C/c1ccccc1` the Potency was “inactive”.
In the case of `O=[N+]([O-])c1ccccc1`, the Potency is reported as “inactive”.
For `CCOC(=O)c1ccccc1C(=O)OCC`, the Potency was “inactive”.
With `[O]=[Cr](=[O])([OH])[O][Cr](=[O])(=[O])[OH]` the Potency was 12.6 µM (active) and 10 µM (active).
With `O=CC=O` the Potency was “inactive”.

Assay: Cell Viability - LYMP2-025 (AID 976)
Conditions: LYMP2-025 lymphoblastoid cell viability; series mostly up to 92.2 µM
Method in brief: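 Seed 2500 LYMP2-025 cells/well; 5 hr at 37 C; add compound; 24 hr at 37 C; add CellTiter-Glo; 30 min RT; read luminescence. AC50 from Hill-modelled concentration-response.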
For `S=C=S`, the Potency was “inactive”.
In the case of `CCCCCCCCOC(=O)c1ccccc1C(=O)OCCCCCCCC`, the Potency is reported as “inactive”.
With `C=CCN=C=S` the Potency was “inactive”.
In the case of `NNC(N)=O`, the Potency is reported as “inactive”.
With `O=C(O)C(Cl)(Cl)Cl` the Potency was “inactive”.
In the case of `[O]=[Cd]`, the Potency is reported as “inactive”.
In the case of `O=C1CCO1`, the Potency is reported as “inactive”.
For `COc1ccc2c(c1OC)C(=O)OC2C1c2cc3c(cc2CCN1C)OCO3` (stereo not given), the Potency was “inactive”.
For `Clc1ccccc1Cl`, the Potency was “inactive”.
In the case of `[Cl-].[Cl-].[Hg+2]`, the Potency is reported as 15.8 µM (active).
In the case of `C[C@H]1CC[C@@H]2[C@@H](C)[C@H]3[C@H](C[C@H]4[C@@H]5CC=C6CC(O[C@@H]7O[C@H](CO)[C@H](O)[C@H](O[C@@H]8O[C@H](CO)[C@@H](O)[C@H](O)[C@H]8O)[C@H]7O[C@H]7O[C@@H](C)[C@H](O)[C@@H](O)[C@H]7O)CC[C@]6(C)[C@H]5CC[C@]34C)N2C1` (stereo not given in full), the Potency is reported as 39.8 µM (active).
For `COC1=CC(=O)O[C@@H](/C=C/c2ccccc2)C1`, the Potency was “inactive”.
In the case of `CC(C)Nc1ccc(Nc2ccccc2)cc1`, the Potency is reported as 50.1 µM (active).
For `C[C@]12CCC(=O)C[C@@H]1CC[C@@H]1[C@@H]2CC[C@]2(C)[C@@H](O)CC[C@@H]12`, the Potency was “inactive”.
With `ClC(Cl)(Cl)Cl` the Potency was “inactive”.
For `O=Cc1ccco1`, the Potency was “inactive”.
For `ClCC1CO1` (stereo not given), the Potency was “inactive”.
With `ClC=C(Cl)Cl` the Potency was “inactive”.
With `CC(C)CCON=O` the Potency was “inactive”.
For `Oc1cc(Cl)c(Cl)cc1Cl`, the Potency was “inactive”.
In the case of `O=C1C=CC(=O)C=C1`, the Potency is reported as “inactive”.
In the case of `CCCCCl`, the Potency is reported as “inactive”.
In the case of `C[C@H]1CCC[C@H](O)CCCCCc2cc(O)cc(O)c2C(=O)O1`, the Potency is reported as “inactive”.
For `CC(C)(C)c1cc(O)ccc1O`, the Potency was “inactive”.
In the case of `O=[N+]([O-])c1ccc(F)c([N+](=O)[O-])c1`, the Potency is reported as “inactive”.
In the case of `O=C/C=C/c1ccccc1`, the Potency is reported as “inactive”.
In the case of `O=[N+]([O-])c1ccccc1`, the Potency is reported as “inactive”.
With `CCOC(=O)c1ccccc1C(=O)OCC` the Potency was “inactive”.
With `[O]=[Cr](=[O])([OH])[O][Cr](=[O])(=[O])[OH]` the Potency was 15.8 µM (active) and 12.6 µM (active).
In the case of `O=CC=O`, the Potency is reported as “inactive”.

Assay: Cell Viability - LYMP2-002 (AID 977)
Conditions: LYMP2-002 lymphoblastoid cell viability, qHTS; series mostly up to 92.2 µM
Method in brief: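 Luminescent ATP readout (CellTiter-Glo, 30 min room temperature) after 24 h compound exposure at 37 C of a human lymphoblastoid line, 2500 cells/well. AC50 values derived by standard Hill fitting of qHTS concentration-response data.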
For `S=C=S`, the Potency was “inactive”.
In the case of `CCCCCCCCOC(=O)c1ccccc1C(=O)OCCCCCCCC`, the Potency is reported as “inactive”.
For `C=CCN=C=S`, the Potency was “inactive”.
In the case of `NNC(N)=O`, the Potency is reported as “inactive”.
With `O=C(O)C(Cl)(Cl)Cl` the Potency was “inactive”.
With `[O]=[Cd]` the Potency was “inactive”.
With `O=C1CCO1` the Potency was “inactive”.
With `COc1ccc2c(c1OC)C(=O)OC2C1c2cc3c(cc2CCN1C)OCO3` (stereo not given) the Potency was “inactive”.
In the case of `Clc1ccccc1Cl`, the Potency is reported as “inactive”.
With `[Cl-].[Cl-].[Hg+2]` the Potency was 20 µM (active).
In the case of `C[C@H]1CC[C@@H]2[C@@H](C)[C@H]3[C@H](C[C@H]4[C@@H]5CC=C6CC(O[C@@H]7O[C@H](CO)[C@H](O)[C@H](O[C@@H]8O[C@H](CO)[C@@H](O)[C@H](O)[C@H]8O)[C@H]7O[C@H]7O[C@@H](C)[C@H](O)[C@@H](O)[C@H]7O)CC[C@]6(C)[C@H]5CC[C@]34C)N2C1` (stereo not given in full), the Potency is reported as 50.1 µM (active).
With `COC1=CC(=O)O[C@@H](/C=C/c2ccccc2)C1` the Potency was “inactive”.
In the case of `CC(C)Nc1ccc(Nc2ccccc2)cc1`, the Potency is reported as 25.1 µM (active).
For `C[C@]12CCC(=O)C[C@@H]1CC[C@@H]1[C@@H]2CC[C@]2(C)[C@@H](O)CC[C@@H]12`, the Potency was “inactive”.
With `ClC(Cl)(Cl)Cl` the Potency was “inactive”.
For `O=Cc1ccco1`, the Potency was “inactive”.
In the case of `ClCC1CO1` (stereo not given), the Potency is reported as “inactive”.
In the case of `ClC=C(Cl)Cl`, the Potency is reported as “inactive”.
In the case of `CC(C)CCON=O`, the Potency is reported as “inactive”.
In the case of `Oc1cc(Cl)c(Cl)cc1Cl`, the Potency is reported as “inactive”.
For `O=C1C=CC(=O)C=C1`, the Potency was “inactive”.
For `CCCCCl`, the Potency was “inactive”.
For `C[C@H]1CCC[C@H](O)CCCCCc2cc(O)cc(O)c2C(=O)O1`, the Potency was “inactive”.
In the case of `CC(C)(C)c1cc(O)ccc1O`, the Potency is reported as “inactive”.
In the case of `O=[N+]([O-])c1ccc(F)c([N+](=O)[O-])c1`, the Potency is reported as “inactive”.
In the case of `O=C1C2CC=CCC2C(=O)N1SC(Cl)(Cl)Cl` (stereo not given), the Potency is reported as 6.31 µM (active) and 10 µM (active).
With `O=C/C=C/c1ccccc1` the Potency was “inactive”.
In the case of `O=[N+]([O-])c1ccccc1`, the Potency is reported as “inactive”.
For `CCOC(=O)c1ccccc1C(=O)OCC`, the Potency was “inactive”.
For `[O]=[Cr](=[O])([OH])[O][Cr](=[O])(=[O])[OH]`, the Potency was 12.6 µM (active) and 15.8 µM (active) and 10 µM (active).
In the case of `O=CC=O`, the Potency is reported as “inactive”.

Source: PubChem BioAssay (NCATS)
Potency means the concentration at half of the fitted maximal effect.
